pCIP destab: lowers stability of the mouse p/CIP coactivator protein; F442A p/CIP-EGFP cells, EGFP fluorescence, 16 h; Q05BA5; 0.01% of 290,000 active; decrease of EGFP signal, % at 10 µM;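 active = EGFP signal decrease of at least 30% at 10 µM or well 3 SD below plate mean, unless failing retest; inactive = the rest, including hits failing retest or dose response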
Target sequence (Q05BA5 1-1403): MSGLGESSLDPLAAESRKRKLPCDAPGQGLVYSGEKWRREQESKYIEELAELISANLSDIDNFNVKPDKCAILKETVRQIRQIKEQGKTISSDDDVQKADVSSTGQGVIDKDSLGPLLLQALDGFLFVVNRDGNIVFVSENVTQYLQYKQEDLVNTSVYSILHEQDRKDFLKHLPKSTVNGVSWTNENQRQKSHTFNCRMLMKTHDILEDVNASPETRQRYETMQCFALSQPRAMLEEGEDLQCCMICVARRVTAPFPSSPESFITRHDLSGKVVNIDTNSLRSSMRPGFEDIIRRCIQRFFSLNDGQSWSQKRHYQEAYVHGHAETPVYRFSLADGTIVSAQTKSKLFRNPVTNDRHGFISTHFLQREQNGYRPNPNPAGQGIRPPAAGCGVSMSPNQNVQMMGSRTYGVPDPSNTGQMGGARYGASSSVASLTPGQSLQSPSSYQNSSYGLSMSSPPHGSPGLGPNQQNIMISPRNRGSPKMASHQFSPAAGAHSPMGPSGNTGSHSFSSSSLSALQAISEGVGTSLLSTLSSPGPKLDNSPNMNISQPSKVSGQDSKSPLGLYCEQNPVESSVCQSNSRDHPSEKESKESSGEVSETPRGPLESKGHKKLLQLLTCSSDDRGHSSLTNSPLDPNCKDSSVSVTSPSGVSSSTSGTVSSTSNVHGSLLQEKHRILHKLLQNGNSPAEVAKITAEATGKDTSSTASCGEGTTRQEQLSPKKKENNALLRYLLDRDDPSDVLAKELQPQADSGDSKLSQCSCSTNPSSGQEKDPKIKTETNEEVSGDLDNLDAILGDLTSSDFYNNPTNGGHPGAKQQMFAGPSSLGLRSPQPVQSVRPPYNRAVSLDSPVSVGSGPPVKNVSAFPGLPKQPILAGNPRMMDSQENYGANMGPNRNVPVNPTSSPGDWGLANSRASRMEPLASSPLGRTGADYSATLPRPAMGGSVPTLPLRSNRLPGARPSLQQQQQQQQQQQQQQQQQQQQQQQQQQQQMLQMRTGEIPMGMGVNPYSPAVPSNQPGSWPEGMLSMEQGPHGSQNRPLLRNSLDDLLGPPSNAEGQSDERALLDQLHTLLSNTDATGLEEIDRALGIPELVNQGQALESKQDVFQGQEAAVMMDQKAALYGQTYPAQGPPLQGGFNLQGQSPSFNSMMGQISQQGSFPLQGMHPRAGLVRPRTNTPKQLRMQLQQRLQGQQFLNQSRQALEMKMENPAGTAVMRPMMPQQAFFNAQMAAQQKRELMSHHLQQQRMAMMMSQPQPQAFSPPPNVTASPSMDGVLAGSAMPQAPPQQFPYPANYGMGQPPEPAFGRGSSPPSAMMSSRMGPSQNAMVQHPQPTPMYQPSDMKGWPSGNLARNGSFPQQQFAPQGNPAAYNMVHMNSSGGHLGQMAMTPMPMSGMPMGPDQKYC
MIN6 prolif: MIN6 beta-cell proliferation induction; MIN6 cells proliferation, ATPlite luminescence, 48 h; cells starved in 0.2% serum; 100% = growth in 10% serum; proliferation, % at 10 µM; 0.29% of 330,000 active; AID 2380;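 active = compounds whose signal lies at least 3.5 SD above the mean of all wells on their plate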;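 also: 0% = DMSO-treated cells in low-serum medium and 100% = 10% serum control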
GRIN3A LBD mod: modulators (binders) of human NR3A ligand-binding domain. NR3A LBD differential scanning fluorimetry, Tm shift; 0% = protein alone, 100% = glycine-bound protein. Tm shift relative to glycine control, % at 25 µM. 2.5% of 340,000 active;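 active = melting temperature shift of at least 10% of the positive control shift, at one fixed dose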
FAS TE block: FAS thioesterase (human) inhibition. 0.67% of 360,000 active. recombinant FAS-TE, OMFH fluorogenic substrate, fluorescence endpoint. inhibition, % at 15 µM. P49327;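 active = compounds whose normalised, plate-corrected inhibition of enzyme fluorescence in the single-dose primary screen is 50% or more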;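 also: 0% = DMSO with enzyme and 100% = substrate without enzyme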
MPTP block: blocks calcium-induced mitochondrial swelling; 1.4% of 360,000 active; isolated mouse mitochondria, Ca2+ swelling absorbance, 30 min; inhibition, % at 10 µM;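 active = inhibition of 50% or more, scaled per plate between neutral and stimulator controls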;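 also: 0% = DMSO wells given calcium and 100% = 1 mM EGTA wells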
FAS-TE conf: FAS thioesterase (human) inhibition, confirmation; recombinant FAS-TE, OMFH fluorogenic substrate, fluorescence; AID 624325; shares compounds with FAS TE block; inhibition, % at 15 µM; 45% of 2,300 active;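 active = compounds inhibiting the enzyme by at least 50% at 15 µM in any one of the replicates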;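 also: 0% = enzyme with DMSO only and 100% = wells lacking enzyme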
Starred values were filed as active, the others as inactive; x = no result shown. In the library only some 4.1% were active in any assay of this set; here they are far more common.

SMILES	pCIP destab	MIN6 prolif	GRIN3A LBD mod	FAS TE block	MPTP block	FAS-TE conf
CC1(C)OC(=O)C2=C(C[C@@H](CCc3ccccc3)O[C@H]2CCc2cccc(Cl)c2)O1	x	x	x	22.3	1.6	x
COCc1cc(C)nc(SCC[N+](C)(C)CC(=O)Nc2ccccc2)c1C#N	9.5	-0.3	0.4	52.9*	0.8	62.7*
COc1ccc(-n2c(Cc3ccccc3)nnc2SCc2ccc([N+](=O)[O-])cc2)cc1	2.0	-5.0	1.0	45.3	2.6	x
COC(=O)c1cc(C(=O)NCCN2C(=O)S/C(=C\c3cccs3)C2=O)cc([N+](=O)[O-])c1	-5.2	0.0	-2.6	60.4*	0.0	5.4
CC(=C/c1ccccc1)/C=N/NC(=O)c1ccc2nc[nH]c2c1	-20.1	-2.0	-0.2	-11.6	-0.1	x
O=C(COC(=O)c1cc([N+](=O)[O-])ccc1NCCO)Nc1cccc(S(=O)(=O)N2CCCC2)c1	x	-2.0	0.9	70.4*	0.1	69.3*
COc1ccc(NC(=O)Cn2nnc(C(=O)NCc3ccccc3)c2N)cc1Cl	-5.6	-2.4	-4.0	-3.6	-0.8	x
Cc1cc(/C=C(\C#N)C(=O)Nc2ccc(F)cc2)c(C)n1-c1ccc(N2CCOCC2)c([N+](=O)[O-])c1	-19.9	-1.4	-2.8	61.7*	-0.3	-1.6
O=C(NCC1CCCCC1)C12CN(Cc3ccccc3)CC1C(c1cccc([N+](=O)[O-])c1)=NO2 (stereo not given)	-0.5	-7.4	-0.8	54.2*	1.4	29.5
Cc1ccc2c(c1)[C@H]1[C@H](CO2)[C@H](c2ccccc2)[C@]2(C)C(=O)Nc3cc(Cl)ccc3C(=O)N12	x	-8.7	1.0	93.0*	0.3	29.9
Cn1c(=O)c2cc(NC(=S)NC3CCCCC3)ccc2n1C/C=C/c1ccccc1	x	x	x	11.1	0.6	x
CC(=O)c1ccc(OC(C)c2nc3ccccc3s2)cc1 (stereo not given)	-12.2	1.2	4.0	9.9	2.6	x
COc1ccccc1/C=C(\NC(=O)c1ccc(OC)c(OC)c1)C(=O)Nc1ccc([N+](=O)[O-])cc1	10.7	-1.4	-0.1	85.5*	0.1	17.5
CCCn1cnnc1CNC(=O)[C@H]1O[C@@H](n2ccc(=O)[nH]c2=O)[C@H](O)[C@@H]1O	x	x	x	-7.5	-0.5	x
O=C(CN1C(=O)c2cccc3cccc1c23)NC1CCCCC1	3.4	0.7	0.2	-3.5	-0.2	x
COc1ccc(C2=Nc3ccccc3N(C(=O)c3ccc4c(c3)OCO4)C2C(=O)Nc2c(C)cccc2C)cc1 (stereo not given)	x	x	x	x	0.7	x
CC1(C)CC(=O)C=C(c2ccc(COC(=O)c3ccccc3)cc2)C1=O	x	x	x	64.1*	0.3	43.2*
COc1ccccc1NC(=O)COC(=O)c1ccc(N2CCCC2=O)cc1	x	-0.3	2.3	-1.3	-1.1	x
CN(C)S(=O)(=O)c1ccc(N2CCCC2)c(C(=O)Nc2nc3ccc(F)cc3s2)c1	-2.6	-4.4	-17.7	70.9*	2.0	21.9
O=C(COC(=O)c1cc(NS(=O)(=O)c2cccs2)ccc1O)Nc1ccc(F)c(F)c1F	3.9	-2.1	-0.8	16.8	-1.0	x
CC[C@@]12C(=O)N(c3cccc(F)c3)C(=O)N1[C@H](c1ccc(Br)cc1)[C@@H]1C(=O)N(C(C)(C)C)C(=O)[C@@H]12	x	-0.2	-14.3	16.8	0.1	x
COc1cccc(OC)c1NC(=O)c1ccc(-c2cc(Cl)ccc2Cl)o1	x	x	x	16.6	-0.9	x
COc1ccc(C2=NN(CN3C(=O)C(=O)c4ccccc43)C(c3cccc([N+](=O)[O-])c3)C2)cc1 (stereo not given)	-0.4	-3.1	1.1	59.5*	2.8	60.0*
COc1ccccc1N1CCN(c2ccc3c(c2)S(=O)(=O)c2cccc(C(=O)NCc4cccc(F)c4)c2C3=O)CC1	x	x	x	64.3*	-0.2	27.0
CCn1c(=S)sc2c(=O)n(CC(=O)NC(C)CCc3ccccc3)c(C)nc21 (stereo not given)	-2.6	-6.6	-4.1	79.1*	-0.3	74.4*
SMILES	pCIP destab	MIN6 prolif	GRIN3A LBD mod	FAS TE block	MPTP block	FAS-TE conf
Cc1ccc(-c2nnc3ccc(SCC(=O)N4CCCc5ccccc54)nn23)cc1	-8.0	-1.1	18.4*	73.7*	3.7	70.0*
O=[N+]([O-])c1c(Nc2ccccc2O)cc(Cl)c2nonc12	-27.9	-5.0	-5.7	65.1*	1.1	52.7*
COC(=O)C1(C(=O)OC)C/C=C\CN(S(=O)(=O)c2ccccc2[N+](=O)[O-])CC1	x	x	x	0.5	0.4	x
C/C(CCC(=O)O)=N/Nc1ccc([N+](=O)[O-])cc1[N+](=O)[O-]	-0.2	-1.8	1.6	0.5	-0.5	x
N#C/C(=C(/O)c1ccco1)c1nc2ccccc2s1	-19.1	-3.1	4.5	-1.2	5.2	x
CN(Cc1ccc(Cl)cc1)C(=O)c1[nH]c(C(F)(F)F)nc1-c1ccccc1	x	x	x	-2.4	2.3	x
COc1ccc(C(=O)N[C@H](C(=O)OCc2nc3ccsc3c(=O)[nH]2)C(C)C)cc1	x	3.6	-1.7	-0.8	0.0	x
Cc1ccc2c(c1)[C@H]1[C@H](CO2)[C@H](c2ccccc2)[C@]2(C)C(=O)Nc3ccc(F)cc3C(=O)N12	x	x	0.5	83.4*	-0.5	44.4
O=C1c2ccc(-c3ccc(Cl)c(C(F)(F)F)c3)cc2S(=O)(=O)c2cccc(C(=O)N3CCN(c4ccc(Cl)cn4)CC3)c21	x	-4.1	-0.3	66.6*	3.1	2.4
O=C(COC(=O)c1cc([N+](=O)[O-])ccc1NCCO)Nc1ccc2c(c1)OCO2	-25.1	-1.9	-3.6	77.4*	5.8	51.4*
Cc1nonc1C1CCCN1Cc1cn[nH]c1-c1ccc(-c2ccccc2)cc1 (stereo not given)	-18.9	-5.2	-3.5	16.4	5.2	x
Oc1ccccc1C=NN=CC=Cc1ccccc1	x	x	1.3	0.1	-1.8	x
O=C(N/N=C\c1ccc(Cl)cc1)C1=NOC2COC3(CCN(c4ccc([N+](=O)[O-])cc4)CC3)OCC12 (stereo not given)	-23.5	-3.4	-2.5	68.8*	8.5	18.7
Cc1ccc(S(=O)(=O)N(C(=O)c2ccncc2)c2ccc3oc4c(c3c2)CCCC4)cc1[N+](=O)[O-]	-14.1	0.0	-3.5	54.2*	1.9	23.2
COc1ccccc1/C=C(\NC(=O)c1ccc(OC)c(OC)c1)C(=O)Nc1cccc([N+](=O)[O-])c1	9.0	-3.4	-1.5	87.8*	2.9	43.7*
Nc1cc(Cl)cc2c1-c1ccc(Cl)cc1C2O (stereo not given)	x	x	1.5	-0.4	1.6	x
O=C1NC(=O)C2(CCC(C3CCCCC3)CC2)N1 (stereo not given)	x	x	-0.9	-7.5	-1.2	x
CC1(C(=O)NCCC#N)CCN1C(=O)C1(c2ccccc2)CCCC1 (stereo not given)	x	x	x	-8.7	0.4	x
O=C(CSc1nnc(-c2cccnc2)n1Cc1ccccc1)NCc1ccccc1	-16.6	-2.2	0.5	-8.8	-0.8	x
O=C(/C=C/c1cccc([N+](=O)[O-])c1)NCCc1ccc(F)cc1	-0.8	0.0	1.0	51.8*	0.6	51.3*
O=C(O)c1cc(N=Cc2c(O)c3ccccc3oc2=O)ccc1O	-12.4	-0.7	-0.3	-4.2	-0.4	x

Compound activity deposited in PubChem by Sanford-Burnham Center for Chemical Genomics.
